The test has as its target furin, P09958. The test can be described thus: furin cleavage Z-score vs untreated control; higher = more cleavage, active = 3.5 or more, inactive = 1 or less, 8 variable residues between constant flanks. In short, it runs like this: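 Furin cleavage was scored on 8-mer peptides joined to a cDNA oligonucleotide and bound to magnetic beads at the N-terminus. Digestion with purified furin (1:10 enzyme:substrate, 0.01 ml, 50 mM HEPES pH 7.5, CaCl2, NaCl) lasted 7.5, 15 or 30 min. Freed DNA was tagged with adapters by PCR, sequenced and counted; the cleavage Z-score is the lowess-adjusted log count versus furin-free reactions, scaled by median absolute deviation.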

This is one part of the list. The true hit rate is not given.

furin, P09958, sequence (P09958 whole entry): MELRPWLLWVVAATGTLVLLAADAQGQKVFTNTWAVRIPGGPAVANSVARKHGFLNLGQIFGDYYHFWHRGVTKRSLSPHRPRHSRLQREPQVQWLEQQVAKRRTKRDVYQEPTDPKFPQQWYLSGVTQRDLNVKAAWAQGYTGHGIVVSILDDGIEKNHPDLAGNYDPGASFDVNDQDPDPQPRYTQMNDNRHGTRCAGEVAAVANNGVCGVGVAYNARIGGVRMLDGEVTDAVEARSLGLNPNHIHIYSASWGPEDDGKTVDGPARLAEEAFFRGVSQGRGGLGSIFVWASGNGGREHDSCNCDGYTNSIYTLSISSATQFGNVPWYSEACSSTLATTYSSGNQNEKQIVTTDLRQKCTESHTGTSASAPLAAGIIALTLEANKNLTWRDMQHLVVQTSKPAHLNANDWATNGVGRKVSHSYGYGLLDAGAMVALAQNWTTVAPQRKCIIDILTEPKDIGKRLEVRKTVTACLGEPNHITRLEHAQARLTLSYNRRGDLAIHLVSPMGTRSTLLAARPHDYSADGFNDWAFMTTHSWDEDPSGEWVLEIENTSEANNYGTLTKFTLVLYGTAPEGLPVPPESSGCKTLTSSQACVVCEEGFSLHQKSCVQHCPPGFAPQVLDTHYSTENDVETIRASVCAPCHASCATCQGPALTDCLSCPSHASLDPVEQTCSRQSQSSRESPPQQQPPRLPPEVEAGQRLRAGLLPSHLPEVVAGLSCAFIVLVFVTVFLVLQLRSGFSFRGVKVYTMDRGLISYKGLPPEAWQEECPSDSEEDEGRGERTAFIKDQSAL

On to CAEVETSTWVAGNASASA [HC2192], for which the “furin cleavage Z-score” value is -0.139 (inactive) (7.5 min), -0.872 (inactive) (15 min) and -0.676 (inactive) (30 min).

Consider CAEVVVSTWVAGNASASA [HC123], for which the “furin cleavage Z-score” value (7.5 min) is 0.0781 (inactive), the “furin cleavage Z-score” value (15 min) is -2.67 (inactive) and the “furin cleavage Z-score” value (30 min) is -0.513 (inactive).

As to CAVILLMCAVAGNASASA [HC597], the “furin cleavage Z-score” value was -0.0828 (inactive) (7.5 min), -1.86 (inactive) (15 min) and -1.55 (inactive) (30 min).

Take CAPISRRRRHAGNASASA [FS-69]: the “furin cleavage Z-score” value was 10.5 (active) (7.5 min), 12.1 (active) (15 min) and 10.2 (active) (30 min).

In the case of CAVALRRRRHAGNASASA [FS-1577], the “furin cleavage Z-score” value (7.5 min) was 11.1 (active), the “furin cleavage Z-score” value (15 min) was 12.6 (active) and the “furin cleavage Z-score” value (30 min) was 9.5 (active).

For the sequence CAETMRRRRHAGNASASA [FS-928], the “furin cleavage Z-score” value was 10.4 (active) (7.5 min), 11.7 (active) (15 min) and 10 (active) (30 min).

As to CAYMNRRRRHAGNASASA [FS-320], the “furin cleavage Z-score” value (7.5 min) was 5.9 (active), the “furin cleavage Z-score” value (15 min) is 7.94 (active) and the “furin cleavage Z-score” value (30 min) was 6.26 (active).

In the case of CAELITSCSSAGNASASA [HC1551], the “furin cleavage Z-score” value runs as follows: (7.5 min) -0.448 (inactive); (15 min) 0.888 (inactive); (30 min) -0.654 (inactive).

For CACRASGVLTAGNASASA [HC1510], the “furin cleavage Z-score” value is -0.191 (inactive) (7.5 min), -0.919 (inactive) (15 min) and -0.424 (inactive) (30 min).

As to CAPVVTSTWVAGNASASA [HC2159], the “furin cleavage Z-score” value was 0.805 (inactive) (7.5 min), 0.48 (inactive) (15 min) and 0.275 (inactive) (30 min).

For the sequence CAEVFCVQPEAGNASASA [HC1442], the “furin cleavage Z-score” value (7.5 min) was -0.865 (inactive), the “furin cleavage Z-score” value (15 min) is -0.957 (inactive) and the “furin cleavage Z-score” value (30 min) is -0.965 (inactive).

CAMMSRIFRHAGNASASA [FS-1236]: the “furin cleavage Z-score” value (7.5 min) was -0.468 (inactive), the “furin cleavage Z-score” value (15 min) was -0.194 (inactive) and the “furin cleavage Z-score” value (30 min) came out at 1.99.

In the case of CAMKIRRRRHAGNASASA [FS-275], the “furin cleavage Z-score” value is 6.27 (active) (7.5 min), 6.38 (active) (15 min) and 5.11 (active) (30 min).

For CAVACCSMSYAGNASASA [HC2003], the “furin cleavage Z-score” value was -0.939 (inactive) (7.5 min), 1.22 (15 min) and 0.305 (inactive) (30 min).

Take CARMKRYILHAGNASASA [FS-2222]: the “furin cleavage Z-score” value is, setting by setting: (7.5 min) 2.82; (15 min) 6.82 (active); (30 min) 8.57 (active).

Regarding CARMKRESLMAGNASASA [FS-3228], the “furin cleavage Z-score” value is, setting by setting: (7.5 min) 9.24 (active); (15 min) 10.5 (active); (30 min) 11.4 (active).

In the case of CARKKKEEEMAGNASASA [FS-2264], the “furin cleavage Z-score” value reads like this: (7.5 min) -1.03 (inactive); (15 min) -1.15 (inactive); (30 min) -0.39 (inactive).

As to CARMKRVWDRAGNASASA [FS-2722], the “furin cleavage Z-score” value by setting is: (7.5 min) 2.92; (15 min) -0.324 (inactive); (30 min) 0.97 (inactive).

On to CAEAADAILHAGNASASA [HC268], for which the “furin cleavage Z-score” value is, setting by setting: (7.5 min) 1.3; (15 min) -1.15 (inactive); (30 min) 0.548 (inactive).

In the case of CARMKREDLNAGNASASA [FS-2718], the “furin cleavage Z-score” value by setting is: (7.5 min) 11.1 (active); (15 min) 11.1 (active); (30 min) 9.09 (active).

CARMKREITTAGNASASA [FS-2047]: the “furin cleavage Z-score” value reads like this: (7.5 min) 9.07 (active); (15 min) 9.89 (active); (30 min) 7.88 (active).

Turning to CARMKRILQRAGNASASA [FS-2720], the “furin cleavage Z-score” value reads like this: (7.5 min) 0.0731 (inactive); (15 min) 1.31; (30 min) 0.696 (inactive).

With CATTPCTGSWAGNASASA [HC76], the “furin cleavage Z-score” value is, setting by setting: (7.5 min) 0.592 (inactive); (15 min) 0.698 (inactive); (30 min) 0.31 (inactive).

Take CAKQKALGLLAGNASASA [HC1025]: the “furin cleavage Z-score” value by setting is: (7.5 min) -0.454 (inactive); (15 min) 1.56; (30 min) 0.147 (inactive).

As for CALLLAAGVGAGNASASA [HC1659], the “furin cleavage Z-score” value runs as follows: (7.5 min) -1.34 (inactive); (15 min) -0.972 (inactive); (30 min) 0.0513 (inactive).

For the sequence CADREVVTSTAGNASASA [HC2293], the “furin cleavage Z-score” value by setting is: (7.5 min) 0.73 (inactive); (15 min) -0.878 (inactive); (30 min) 0.0278 (inactive).

CANVDQDLVGAGNASASA [HC712]: the “furin cleavage Z-score” value runs as follows: (7.5 min) -0.364 (inactive); (15 min) -0.928 (inactive); (30 min) 0.183 (inactive).

As to CARALAHGVRAGNASASA [HC235], the “furin cleavage Z-score” value (7.5 min) was -1.61 (inactive), the “furin cleavage Z-score” value (15 min) was -0.489 (inactive) and the “furin cleavage Z-score” value (30 min) is -0.193 (inactive).

With CARHRRTPDRAGNASASA [FS-2555], the “furin cleavage Z-score” value by setting is: (7.5 min) 3.94 (active); (15 min) 6.66 (active); (30 min) 4.45 (active).

As to CARHRRQIDRAGNASASA [FU5], the “furin cleavage Z-score” value is, setting by setting: (7.5 min) 8.52 (active); (15 min) 9.09 (active); (30 min) 7.54 (active).

As to CARHRARSVRAGNASASA [HC1621], the “furin cleavage Z-score” value reads like this: (7.5 min) 5.03 (active); (15 min) 5.34 (active); (30 min) 5.83 (active).

Source of the values: the supplement of paper PMC3545927.
